Screening data deposited in PubChem BioAssay by National Center for Advancing Translational Sciences (NCATS).
Pf growth 96h = P. falciparum growth inhibition at 96 hours; Potency, µM (top dose mostly 28.7 µM), actives largely listed as inhibitors; actives 6.9% (n = 320,000); AID 504834; P. falciparum luciferase reporter growth, 96 h
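Plates of compound plus infected erythrocytes (2% hematocrit, 0.05% parasitemia final) incubate 96 hours, 37 C, 5% CO2. Detection reagent added; reduced luminescence from the parasites' luciferase reporter flags inhibition.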
Sm TGR inh = inhibitors of Schistosoma mansoni thioredoxin glutathione reductase; actives 3% (n = 360,000); Potency, µM (highest dose often 114 µM), hits mostly inhibitors; Q962Y6; AID 485364; purified TGR, DTNB reduction, TNB absorbance 405 nm; note: nearly all actives have a fitted effect of over 60% in size
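Kinetic colorimetric format: TGR-catalysed, NADPH-driven DTNB reduction monitored via TNB absorbance. Enzyme dispensed at 20 nM; compound exposure 15 min at room temperature before reaction start.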
SARS PLpro yeast = blocks SARS-CoV papain-like protease in a yeast assay; S. cerevisiae expressing SARS-CoV PLpro, growth rescue; Potency, µM (doses to about 32.9 µM), usual class: activators; actives 0.19% (n = 330,000); AID 485353; calls by dose curve; note: nearly all actives have a fitted effect of over 55% in size
Pf growth 48h = inhibits P. falciparum growth in the first generation, 48 h | P. falciparum luciferase growth in erythrocytes, 48 h | Potency, µM (titrated, usually from 28.7 µM), most hits filed as inhibitors | actives 5.9% (n = 310,000) | AID 504832
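Compounds are pin-transferred into medium, infected erythrocytes (2% hematocrit, 0.1% parasitemia final) are added, and plates sit one parasite generation at 37 C in 5% CO2. Detection reagent is then added and luminescence measured.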
Large screens that a line does not name were inactive. Compounds with a hit are over-represented: about 12% of the library has one in this group of screens. Unless noted, calls come from the whole dose curve; as a rule, active = well fitted curve in the direction sought with a large enough effect; inconclusive = small, poorly fitted or top-dose-only effect, or another doubt; inactive = no such curve, though single readings can be large; an effect the other way counts as inactive or inconclusive.

COc1ccc(CCC(=O)NC2CC(=O)N(c3ccc(OC)cc3)C2)cc1 (stereo not drawn)	none (no result: Pf growth 96h, SARS PLpro yeast, Pf growth 48h)
O=C(Cn1c(=O)n(-c2ccc(Cl)cc2)c(=O)c2sc3ccccc3c21)NC1CCCC1	none (no result: Pf growth 96h, SARS PLpro yeast, Pf growth 48h)
O=C(CSc1nc2ccccc2nc1Cc1ccccc1F)Nc1cccc(C(F)(F)F)c1	Sm TGR inh 79.4µM (no result: Pf growth 96h, SARS PLpro yeast, Pf growth 48h)
CC(Oc1cc2oc(=O)c3c(c2cc1Cl)CCC3)C(=O)NC1CC(C)(C)NC(C)(C)C1 (stereo not drawn)	Pf growth 96h inconclusive, SARS PLpro yeast inconclusive, Pf growth 48h 13µM
O=C1NC(=O)C(=C/C=C/c2coc3ccc(Br)cc3c2=O)C(=O)N1	Sm TGR inh 0.79µM
CCCc1ncc(C[n+]2ccccc2C)c(N)n1	Sm TGR inh 44.7µM (no result: SARS PLpro yeast)
COc1ccc(-n2ccnc2SCC(=O)NO)cc1	Pf growth 96h inconclusive, Pf growth 48h 1.31µM
CCOC(=O)c1ccc(-[n+]2c(-c3ccccc3)cc(-c3ccccc3)cc2-c2ccccc2)cc1	Pf growth 96h 1.2µM, Pf growth 48h 2.9µM
COc1ccc(NC(=O)CN(C)C(=O)c2cccc3ccccc23)cc1	Pf growth 48h inconclusive
CC(NO)/C(=N\O)c1cccs1 (stereo not drawn)	none (no result: Pf growth 48h)
O=C(c1cc(C(=O)NCc2ccccc2)c(=O)n(Cc2ccccc2)c1)c1cc(Cl)ccc1O	Pf growth 96h 0.66µM, Pf growth 48h 2.3µM
Cc1nc2ccccc2n1C1CCN(CC(=O)NCc2ccc(F)cc2)CC1	Pf growth 96h 5.9µM, Pf growth 48h inconclusive
O=C(NCC(c1cccs1)N1CCOCC1)c1ccccc1NS(=O)(=O)c1cc([N+](=O)[O-])ccc1Cl (stereo not drawn)	Pf growth 96h 13µM, Pf growth 48h inconclusive
CS(=O)(=O)CCC(C(=O)Nc1cccc(C(F)(F)F)c1)N1Cc2ccccc2C1=O (stereo not drawn)	none (no result: Pf growth 96h, SARS PLpro yeast, Pf growth 48h)
COc1ccccc1C(=O)N(c1ccc(C)cc1)S(=O)(=O)c1ccc(Cl)cc1	none (no result: Pf growth 96h, SARS PLpro yeast, Pf growth 48h)
Cc1ccc(O)c(C(=O)c2cnc3c(c2)c(=O)n(C)c(=O)n3C)c1	Pf growth 96h 10µM, Pf growth 48h inconclusive
NC(Cc1ccc(OC(F)F)cc1)C(=O)O (stereo not drawn)	Sm TGR inh 35µM
CCOC(=O)c1c(C)[nH]c(C=O)c1Cc1cccc(Cl)c1	none
CC(C)(C)c1[nH]nc2c1C(c1cccnc1)C(C#N)=C(N)O2 (stereo not drawn)	Pf growth 96h inconclusive
CCN(CC)CCNCC(=O)Nc1ccc(Cl)cc1C(=O)c1ccccc1	Pf growth 96h inconclusive (no result: Pf growth 48h)
COc1c2ccccc2nc2ccccc12	Pf growth 48h 2.1µM
O=C1CC(N2CCC(c3nc4ccccc4[nH]3)CC2)C(=O)N1c1ccccc1F (stereo not drawn)	Sm TGR inh 31.6µM
CCC(C)NC(=O)CSC1=Nc2ccccc2C2=NC(CC(=O)NCc3ccccc3)C(=O)N12 (stereo not drawn)	Pf growth 48h 9.28µM
Cc1ccc2c(c1)Oc1ccc([N+](=O)[O-])cc1C(=O)N2	Pf growth 96h inconclusive, Pf growth 48h inconclusive
CC(C)C(=O)NNC(=O)CSc1nc(C2CCCCC2)nc2ccccc12	Pf growth 96h 1.5µM
N#CC1(C#N)C(c2ccccc2)OC23CCCCCC2C1(C#N)C(=N)O3 (stereo not drawn)	Sm TGR inh 25µM
Cc1cccc(NC(=O)C2C3C=CC(O3)C2C(=O)O)c1C (stereo not drawn)	Pf growth 96h inconclusive, Sm TGR inh 45µM
Cc1cccc2sc(N(CCN(C)C)C(=O)C3CCN(S(=O)(=O)c4cccs4)CC3)nc12	Pf growth 96h inconclusive, Pf growth 48h 12µM
COc1ccc(O)c(C(=O)c2cc(C(=O)NCCc3ccccc3)c(=O)n(CCc3ccccc3)c2)c1	Pf growth 96h inconclusive, Pf growth 48h inconclusive
O=C(Nc1ccc(Br)cc1)C1CCN(c2ncccn2)CC1	none (no result: Pf growth 96h, SARS PLpro yeast, Pf growth 48h)
COc1ccc(S(=O)(=O)N2CCC(c3nc4ccccc4[nH]3)CC2)cc1	none
O=C(NCc1noc2ccccc12)Nc1ccc(F)cc1F	none (no result: Pf growth 96h, SARS PLpro yeast, Pf growth 48h)
Cc1ccc(C(C(=O)NC2CCCC2)N2CCCCC2)cc1 (stereo not drawn)	Pf growth 96h 1.85µM, Pf growth 48h inconclusive
CC(C)CC(=O)NC(=S)Nc1ccccc1F	Sm TGR inh inconclusive (no result: SARS PLpro yeast)
Cc1ccccc1C(=O)NC(CC(C)C)C(=O)OCC(=O)c1c(N)n(C)c(=O)n(C)c1=O (stereo not drawn)	Pf growth 96h inconclusive, Pf growth 48h 1µM
O=C(NCC(c1cccs1)N1CCOCC1)c1ccccc1NS(=O)(=O)c1cccc([N+](=O)[O-])c1 (stereo not drawn)	Pf growth 96h inconclusive, Pf growth 48h inconclusive
Cn1nc(-c2ccccc2F)c2cc(C(=O)NCc3ccccc3Cl)sc21	none (no result: Pf growth 96h, SARS PLpro yeast, Pf growth 48h)
CCOc1ccc(CN(C)C(=O)[C@H](Cc2ccccc2)NC(=O)OCc2ccccc2)cc1OC	Pf growth 96h inconclusive, Pf growth 48h inconclusive
COc1ccc(C(=O)NNS(=O)(=O)c2ccccc2)cc1OC	none
N#CC1=C2SCN(Cc3ccco3)CN2C(=O)CC1c1cccc2ccccc12 (stereo not drawn)	Pf growth 48h 12µM
O=C(CSc1nc(N2CCOCC2)nc(N2CCOCC2)n1)Nc1cccc(C(F)(F)F)c1	Pf growth 96h 2.08µM
Cc1ccc(S(=O)(=O)N2CCN(C(=O)c3ccco3)CC2)cc1	none
O=C(O)CSc1nc2ccccc2nc1Cc1ccccc1F	none (no result: Pf growth 48h)
O=C(NC1CCCCC1)C(c1ccc(Cl)cc1)N1CCC2(CC1)OCCO2 (stereo not drawn)	Pf growth 48h inconclusive
NC(=O)c1ccc(N2CCN(S(=O)(=O)c3ccccc3)CC2)c([N+](=O)[O-])c1	Pf growth 48h inconclusive
CCN1C=C(Cc2ccccc2C)C2=C(C1)C(c1ccccc1C)C(C#N)=C(N)O2 (stereo not drawn)	Pf growth 96h 2.9µM, Sm TGR inh 45µM (no result: Pf growth 48h)
Cc1cccc(NC(=O)c2cn(-c3ccccc3)nc2-c2ccccc2)c1C	none (no result: Pf growth 96h, SARS PLpro yeast, Pf growth 48h)
COC(=O)c1ccc(C23CC4(C2)[C@H](CN(Cc2ccc(C(F)(F)F)cc2)[C@@H]4c2ccccc2)C3c2ccc(C(F)(F)F)cc2)cc1 (stereo partly drawn)	Pf growth 96h 10µM, Pf growth 48h inconclusive
CC(C)(C)C(=O)C(Cl)C(=O)Nc1ccccc1 (stereo not drawn)	Sm TGR inh 22µM
Cn1cc(C(=O)Nc2ccc(C#N)cc2)c2ccccc2c1=O	none
COc1ccc(-c2c(C#N)c(N)nc3c2CCc2ccccc2-3)cc1OC	Pf growth 96h 7.4µM, Pf growth 48h 2.3µM
COc1cccc(CN2C(=O)C(C)N(C(=O)c3c(F)cccc3F)c3ccccc32)c1 (stereo not drawn)	Pf growth 96h 6.6µM, Pf growth 48h 9.3µM
Cc1sc2nc(-c3cccnc3)nc(Cl)c2c1-c1ccccc1	Pf growth 96h inconclusive, Pf growth 48h 8.3µM
Cc1ccc(S(=O)(=O)N2CCN(C(=O)c3ccc(S(=O)(=O)N4CCCC4)cc3)CC2)cc1	Pf growth 96h 7.38µM, Pf growth 48h inconclusive
NC(=O)C1CCCN(C(=S)Nc2cccc3ccccc23)C1 (stereo not drawn)	Pf growth 96h 13µM
CCN(CC)S(=O)(=O)c1ccc2c(c1)nc(CN(C)C(=O)Nc1cccc(Cl)c1)n2C	none (no result: Pf growth 96h, SARS PLpro yeast, Pf growth 48h)
